PriA SSB inh = blocks PriA binding to SSB C-terminal tail; AlphaScreen SSBct-PriA binding, biotinylated peptide; inhibition, % at 33 µM; 0.6% of 430,000 active; AID 1272365; in the data active means inhibition mostly above about 37%, no sharp cut-off; inactive means mostly below about 20%;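 further: plate controls were negative control peptide for no effect and reference peptide for full effect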
RecA intein inh = blocks M. tuberculosis RecA intein splicing; P9WHJ3; cell-free RecA intein splicing, fluorescence; inhibition, % (no concentration beside the values); 0.75% of 290,000 active; in the data active means inhibition above about 30%;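 further: 0% = vehicle wells and 100% = reference inhibitor control wells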
Target sequence (P9WHJ3 whole entry, looked up): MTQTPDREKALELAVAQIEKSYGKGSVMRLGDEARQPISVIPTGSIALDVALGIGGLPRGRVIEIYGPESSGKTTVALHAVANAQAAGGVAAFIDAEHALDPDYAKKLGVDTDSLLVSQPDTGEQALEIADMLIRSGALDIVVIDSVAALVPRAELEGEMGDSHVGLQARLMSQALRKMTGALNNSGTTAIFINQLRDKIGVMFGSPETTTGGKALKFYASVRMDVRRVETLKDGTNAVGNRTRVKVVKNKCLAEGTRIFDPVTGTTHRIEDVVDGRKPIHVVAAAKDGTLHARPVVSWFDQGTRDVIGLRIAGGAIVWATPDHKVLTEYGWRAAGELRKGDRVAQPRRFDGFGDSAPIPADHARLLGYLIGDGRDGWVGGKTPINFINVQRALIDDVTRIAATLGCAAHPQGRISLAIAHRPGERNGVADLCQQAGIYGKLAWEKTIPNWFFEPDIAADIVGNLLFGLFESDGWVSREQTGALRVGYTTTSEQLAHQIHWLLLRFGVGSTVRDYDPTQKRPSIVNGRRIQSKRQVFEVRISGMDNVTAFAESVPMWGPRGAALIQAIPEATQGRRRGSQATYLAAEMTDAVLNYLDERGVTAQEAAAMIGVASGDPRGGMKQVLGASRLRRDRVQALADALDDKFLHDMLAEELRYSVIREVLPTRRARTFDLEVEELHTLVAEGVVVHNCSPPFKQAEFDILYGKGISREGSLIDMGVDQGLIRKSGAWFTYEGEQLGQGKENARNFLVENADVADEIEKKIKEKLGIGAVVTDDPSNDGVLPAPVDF
SARS 3CLpro inh = SARS-CoV 3CLpro protease inhibition; recombinant SARS-CoV 3CLpro, quenched FRET peptide cleavage; inhibition, % at 6 µM; 0.14% of 290,000 active; AID 1706; in the data active means inhibition above about 12%
VHR inh abs = blocks human VHR1 dual specificity phosphatase; recombinant VHR phosphatase, pNPP absorbance; inhibition, % at 13.3 µM; 0.52% of 290,000 active; AID 1654; in the data active means inhibition above about 50%
CCHF vOTU inh-1 = blocks the CCHF virus ovarian tumor domain protease; CCHFV vOTU protease, Pep-AMC fluorescence; inhibition, % at 11.5 µM; 0.55% of 370,000 active; AID 651958; further: 0% = vehicle wells with enzyme and 100% = no enzyme wells
CCHF vOTU inh-2 = CCHFV vOTU protease inhibition, confirmation; shares compounds with CCHF vOTU inh-1; Recombinant CCHFV vOTU, Pep-AMC fluorescence; inhibition, % at 11.5 µM; AID 686976; 17% of 1,900 active
Starred values were filed as active, the others as inactive; . = no result shown. This is a sample that favours compounds with a hit; in the whole collection about 1.7% have one here. Unless noted, no stated cut-off is given here; in the data, active means inhibition above about 30%; inactive means the rest.

SMILES	PriA SSB inh	RecA intein inh	SARS 3CLpro inh	VHR inh abs	CCHF vOTU inh-1	CCHF vOTU inh-2
Cc1ccc(Cn2cc(C(=O)NNC(=O)Nc3ccc4c(c3)OCO4)ccc2=O)cc1	-16.0	.	.	.	.	.
O=C(NCC1CCN(C(=O)C(=O)c2cc3ccccc3o2)CC1)c1cc(C(F)(F)F)cc(C(F)(F)F)c1	.	.	.	.	36.7*	-11.0
Cc1nnc(N/N=C/c2cc(C)n(-c3ccc(F)cc3)c2C)n1N	.	-5.6	-4.6	4.3	99.1*	-8.9
CC1(C)C2CCC1(CS(=O)(=O)N1CCc3oncc3C1)C(=O)C2 (stereo not drawn)	-2.0	.	.	.	.	.
O=C(NCCn1nc(C2CC2)cc1C1CC1)c1cccc(F)c1	11.0	.	.	.	.	.
Cc1nnc(N/N=C/c2c(Cl)cccc2Cl)n1N	.	6.2	8.1	2.0	74.5*	-7.9
COc1ccc(-n2[nH]c(C)cc2=O)cc1	0.6	-1.8	-3.2	20.9	33.5*	-26.6
O=C(N/N=C/c1ccc([N+](=O)[O-])o1)C1CC1	.	-7.4	-2.9	5.3	32.4*	-11.8
Cc1cc(F)cc(-c2cc(C(=O)NCc3cccc(Cl)c3)[nH]n2)c1	.	.	.	.	34.0*	-13.9
CN(C1=C(NC(=O)c2ccc(Cl)cc2)C(=O)c2ccccc2C1=O)c1ccccc1	103.7	43.0*	1.9	-21.1	44.7*	14.2
CCC(NC(=O)c1ccc2c(ccn2Cc2cccc(-c3ccc(C(=O)O)cc3)c2)c1)c1ccccc1 (stereo not drawn)	.	.	.	.	32.0*	-2.5
O=C1C=C(N2CC2)c2ccccc2C1=O	.	.	.	.	105.0*	92.0*
O=C(Cc1ccc(Cl)cc1)Nc1ccc(-c2ccc3nncn3n2)cc1	-6.0	.	.	.	.	.
CCN(CC(=O)c1c(N)n(C)c(=O)n(C)c1=O)c1cccc2ccccc12	-3.9	0.9	-0.9	-15.3	82.3*	-7.8
CCCCn1c(N)c(N(CC(C)C)C(=O)CSCC(=O)Nc2cccc(C)c2)c(=O)[nH]c1=O	6.7	.	.	.	33.8*	-20.6
CCCCNC(=S)NNC(=O)c1cc(-c2cccnc2)nc2ccccc12	4.9	1.6	-2.4	45.3	34.6*	-8.7
CN1CC(NC(=O)c2ccc3nsnc3c2)CC1=O (stereo not drawn)	-7.0	.	.	.	.	.
COc1ccc(SCCCC(=O)N2CCN(c3nc4ccc([N+](=O)[O-])cc4s3)CC2)cc1	5.0	.	.	.	.	.
Cc1ccc(-n2c(C)cc(/C=C3\NC(=O)NC3=O)c2C)c(C)c1	23.7	-0.3	3.5	-17.0	32.8*	-2.2
Cc1csc(C(=O)N2CC[C@H](n3cc(-c4ccccc4)nn3)C2)c1	-13.0	.	.	.	.	.
COc1c(C)cccc1C(=O)NC(=S)Nc1ccccc1N1CCCC1	16.1	-0.5	3.1	14.0	50.5*	23.4
COCCCNC(=O)c1c(N)n(/N=C\c2c[nH]c3ccccc23)c2nc3ccccc3nc12	11.0	.	.	.	.	.
CCOC(=O)c1c(S(=O)(=O)NCCc2ccco2)c(C)n(C)c1C	-5.5	5.0	-0.7	12.9	15.5	.
CCOC(=O)[C@]12CCCC=C1N(CCc1ccc(OC)c(OC)c1)C(=O)[C@H](CC(=O)NCc1ccccc1)C2	.	.	.	.	6.1	.
Cc1nnc(NC(=O)c2c[nH]c3ccccc3c2=O)s1	-11.0	.	.	.	.	.
SMILES	PriA SSB inh	RecA intein inh	SARS 3CLpro inh	VHR inh abs	CCHF vOTU inh-1	CCHF vOTU inh-2
Cc1cccc(-c2onc3ccc(C(=O)/C=C/N(C)C)cc23)c1	-8.0	3.9	5.6	23.9	33.2*	-15.9
O=C1NC[C@H](Cc2ccc(O)cc2)N(C[C@@H]2CCCN2C[C@H](Cc2ccc(O)cc2)N2C[C@H](Cc3ccccc3)N(CCc3ccccc3)C(=O)C2=O)C1=O	.	.	.	.	33.9*	-19.3
Cn1nc(C(=O)Nc2ccccc2Cc2nc(-c3cccs3)no2)ccc1=O	1.0	.	.	.	.	.
CCc1cc(C(=O)O)c(NC(=O)/C=C/c2ccc(OC)c(OC)c2)s1	-6.2	-1.2	5.7	13.0	32.6*	8.8
CC(C)(C)c1ccc(Cn2nnc3c(=O)[nH]c(C4CCCN(C(=O)Cc5cccs5)C4)nc32)cc1 (stereo not drawn)	0.7	8.6	4.9	23.5	31.1*	4.2
COc1ccc(NC(=O)Cn2nc(-c3cccs3)c3sc(N4CCCC4)nc3c2=O)c(OC)c1	-4.0	.	.	.	.	.
Cc1cc(SCC2=NNC(=O)C2)c(Cl)cc1Cl	4.4	.	-3.1	17.9	-2.5	.
CC(C)(C)NC(=O)C(c1ccc(-c2ccccc2)cc1)n1c(=O)c(-c2ccco2)nc2ccccc21 (stereo not drawn)	.	.	.	.	32.3*	-14.2
C=CCN1C(=O)C(C)(C)COc2cc(NC(=O)CN3C(=O)c4ccccc4C3=O)ccc21	27.0	.	.	.	.	.
CCCc1c(-c2cccc(F)c2)ncn1CCc1ccccc1OC	.	.	.	.	19.9	.
Nc1cccc2nsnc12	4.7	10.4	-6.8	23.3	23.7	.
COc1cc(N(C)C)ccc1C=c1c2ccccc2n2c1cc(-c1ccccc1)[n+]2C	92.0	.	.	.	33.9*	6.8
Cc1ccc2nc(NC(=O)CSCC(=O)OCC(=O)c3ccccc3)sc2c1	-3.4	3.7	3.5	-7.9	35.5*	-4.1
CCc1c(C)nc2c(C)cccc2c1SCCC#N	-7.1	7.8	-4.6	-8.6	32.5*	-10.6
CC12CC(c3ccccc3O1)C(C(=O)OCc1ccccc1)C(=O)N2 (stereo not drawn)	-30.2	-0.3	0.2	-9.4	38.2*	-2.7
CCC1CCCCN1CCCNC(=O)c1nn(C)c2c1CS(=O)(=O)c1ccccc1-2 (stereo not drawn)	14.9	-1.2	-2.0	7.1	3.8	.
CC(=NNC(=O)Cc1cc(=O)[nH][nH]1)c1cccc([N+](=O)[O-])c1	6.3	.	.	.	.	.
Cc1cn2nc(C(=O)NCc3ccc(N4CCCC4=O)cc3)cc2c(=O)[nH]1	-6.0	.	.	.	.	.
CC(=O)OCCNc1cc(N2CCN(C)CC2)c2noc3c2c1C(=O)c1ccccc1-3	70.0	.	-0.7	22.0	10.3	.
CCCCc1c(-c2ccccc2OC)ncn1CCc1ccccc1Cl	.	.	.	.	31.4*	9.1
COc1ccc(NC(=O)CSc2nnc3ccc(C(=O)Nc4cccc(F)c4)cn23)cc1Cl	-10.0	.	.	.	.	.
CCc1ccc(S(=O)(=O)NCCN2CCN(c3ccccc3F)CC2)s1	-5.0	.	.	.	.	.
O=C(O)c1cc(N2N=C(C(F)(F)F)/C(=C/C=C/c3ccco3)C2=O)ccc1Cl	-2.1	.	5.7	48.3	63.4*	44.0*
Cc1ccc2nc(NC(=O)CSc3nnc(CNC(=O)c4c(F)cccc4Cl)o3)sc2c1	-1.0	.	.	.	.	.
N#CCC(=O)NN=Cc1c(-c2ccccc2)n(-c2ccccc2)c2ccccc12	4.3	.	.	.	.	.
SMILES	PriA SSB inh	RecA intein inh	SARS 3CLpro inh	VHR inh abs	CCHF vOTU inh-1	CCHF vOTU inh-2
CC1(Cc2ccc(C(F)(F)F)o2)C(=O)Nc2ccc(-c3cccc(C(F)(F)F)c3)cc21 (stereo not drawn)	.	.	.	.	35.8*	-1.2
CCCCCCCCN1CCS(=O)(=O)N(Cc2ccc(C)cc2)C(C(=O)OC)C1 (stereo not drawn)	.	.	.	.	29.8*	18.2
Cc1occc1C(=O)n1cnc2ccccc21	.	0.4	-6.6	13.4	.	.
COC(=O)c1cc(CNC(=O)c2ccc(S(=O)(=O)N(C)c3ccccc3)cc2)ccc1OC	-5.3	.	.	.	-0.6	.
O=S1(=O)CC2OC2C1 (stereo not drawn)	2.0	.	.	.	.	.
COc1cc(/C=C\C(=O)Nc2nc3c(s2)CCc2ccccc2-3)cc(OC)c1OC	-3.0	.	.	.	.	.
COc1cc(CCNC2=CC(=O)c3ncccc3C2=O)ccc1O	15.2	.	.	.	73.5*	78.0*

Screening data as filed in PubChem.
